Source: PubChem BioAssay AID861 (The Scripps Research Institute Molecular Screening Center, 2007)
The campaign covered roughly 200,000 compounds. About 360 (0.18%) were called active. For the sample, actives were picked, then their nearest neighbours and some compounds at random. Unmarked numbers belong to inactive results. No stated cut-off is given here; in the data, active means inhibition above about 25%; inactive means the rest.

The molecules below were run against Toll-like receptor 4 (Homo sapiens) + Myeloid differentiation primary response protein MyD88 (Homo sapiens) (UniProt O00206+Q99836) (assay: disruptors of TLR4 binding to MyD88 – cell-based, HeLa CL3-4, BLA complementation, FRET ratio, primary screen (AID 861;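 further: 0% = vehicle and 100% = reference inhibitor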)). Details: HeLa CL3-4 TLR4/MyD88 BLA complementation, at 8.4 µM, active compounds read high.
Chain of Toll-like receptor 4 (Homo sapiens) + Myeloid differentiation primary response protein MyD88 (Homo sapiens) (O00206 whole entry, looked up): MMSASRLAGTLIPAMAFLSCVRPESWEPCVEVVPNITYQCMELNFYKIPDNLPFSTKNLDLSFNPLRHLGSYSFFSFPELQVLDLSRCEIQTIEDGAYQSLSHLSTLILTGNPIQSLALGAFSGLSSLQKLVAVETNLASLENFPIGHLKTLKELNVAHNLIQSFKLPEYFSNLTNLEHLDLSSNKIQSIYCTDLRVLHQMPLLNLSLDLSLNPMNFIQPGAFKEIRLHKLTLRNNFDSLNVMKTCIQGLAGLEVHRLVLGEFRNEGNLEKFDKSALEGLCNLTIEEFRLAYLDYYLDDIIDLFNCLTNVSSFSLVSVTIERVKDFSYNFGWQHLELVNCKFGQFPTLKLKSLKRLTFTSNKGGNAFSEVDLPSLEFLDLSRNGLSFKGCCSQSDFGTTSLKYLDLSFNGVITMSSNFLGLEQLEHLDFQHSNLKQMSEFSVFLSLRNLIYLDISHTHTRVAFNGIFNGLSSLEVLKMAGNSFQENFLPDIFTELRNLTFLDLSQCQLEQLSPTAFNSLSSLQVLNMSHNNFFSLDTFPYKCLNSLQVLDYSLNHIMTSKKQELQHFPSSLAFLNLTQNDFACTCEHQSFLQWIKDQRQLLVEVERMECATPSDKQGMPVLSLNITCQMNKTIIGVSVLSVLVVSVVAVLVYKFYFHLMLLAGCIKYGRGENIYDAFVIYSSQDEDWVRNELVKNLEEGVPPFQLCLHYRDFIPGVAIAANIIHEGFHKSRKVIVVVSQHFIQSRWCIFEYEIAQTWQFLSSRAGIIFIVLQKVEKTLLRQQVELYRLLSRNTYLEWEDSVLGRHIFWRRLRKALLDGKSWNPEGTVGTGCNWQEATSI
Chain of Toll-like receptor 4 (Homo sapiens) + Myeloid differentiation primary response protein MyD88 (Homo sapiens) (Q99836 whole entry, looked up): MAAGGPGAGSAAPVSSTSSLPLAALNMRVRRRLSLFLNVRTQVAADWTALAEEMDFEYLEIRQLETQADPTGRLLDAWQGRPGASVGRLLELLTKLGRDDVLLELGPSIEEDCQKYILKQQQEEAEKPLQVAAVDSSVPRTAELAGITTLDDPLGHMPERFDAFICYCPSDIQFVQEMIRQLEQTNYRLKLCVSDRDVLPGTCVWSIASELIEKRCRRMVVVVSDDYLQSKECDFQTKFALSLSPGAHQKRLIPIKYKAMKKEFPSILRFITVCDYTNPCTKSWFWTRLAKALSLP
Work on `CCOc1ccc(C2SCC(=O)Nc3c2c(C)nn3C2CCOC(C)(C)C2)cc1` (stereo not given) yielded an inhibition of -12%. Molecule `CN(C)CCCN=Cc1c(O)n(Cc2ccco2)c(=O)[nH]c1=O` has an inhibition of -1.36%. In the case of `COc1ccc(CN2CCN(c3ccccc3F)CC2)c(OC)c1`, the inhibition is reported as 29.3% (active). In the case of `CC(C)c1ccc(O)c(CN2CCN(c3ccccc3)CC2)c1`, the inhibition is reported as -8.07%. `Fc1cccc(F)c1CN1CCN(Cc2c(F)cccc2F)CC1` showed an inhibition of 6.5%.
